From PubChem BioAssay (NCATS)
Records with an inconclusive call do not appear. Entries that show only a call come without a potency. Active and inactive are the calls of the source. Calls follow the shape of the dose curve; as a rule, active = well fitted cell-killing curve with a large enough effect; inconclusive = small, poorly fitted or top-dose-only effect, or effect the other way; inactive = no such curve, though single readings can be large or run the other way.

Assay: Quantitative highthroughput screen to assess conditional lethalithy of SEM cells grown in RPMI1640 with unreated serum (RPMI+s) (AID 1963883); also: nearly all actives have a fitted effect of over 35% in size
Details: SEM B-ALL cells, CellTiter-Glo viability, 48 h; series mostly up to 45.8 µM
From the text: Assay Provider: Jason Cantor Ph.D.
Department of Biochemistry
University of Wisconsin-Madison, Madison, WI, USA
Chemical screening studies have identified drug sensitivities across hundreds of cancer cell lines but most putative therapeutics fail to translate. Discovery and development of drug candidates in models that more accurately reflect nutrient levels in human blood is a major challenge. Here we performed high-throughput screens in conventional versus Human Plasma-Like Medium (HPLM) to identify compounds that were "missed" when screening using the artificial culture condition. Sets of conditional anticancer compounds spanned phases of clinical development and included non-oncology drugs were assessed. […] We also traced conditional phenotypes for several chemotherapeutics to availability of HPLM-specific metabolites and confirmed others for compounds whose reported targets are encoded by nonessential genes. Our findings establish generalizable strategies for exploiting conditional lethality in HPLM to reveal therapeutic candidates and mechanisms of action in cancer cells.
Described herein are the results of each viability screens against three cell lines: NOMO1 (an acute myeloid leukemia cell line); P12-Ichikawa (a T-cell acute lymphoblastic leukemia); and SEM (a B-cell ALL). Each assay was screened using 3 different cell culture media: homemade human plasma-Like medium with 10% dialyzed fetal bovine serum (HPLM+ds); RPMI1640 with 10% untreated FBS and 5mM glucose (RPMI+s); and RPMI1640 with 10% dialyzed fetal bovine serum and 5 mM glucose (RPMI+ds).
PROTOCOL TABLE (as described by Inglese J, Shamu CE and Guy RK. 2007)
SEQUENCE No. (e.g., 1, 2, 3, etc.); […] (e.g., Cells, Incubation, Reagent, etc.); VALUE and DESCRIPTION.
1; Cells; 5 uL; white, solid bottom 1536-well Greiner assay plate.
2; Compounds; 23 nL; Kalypsis pin tool (Wako USA) equipped with a 1536-well pin head to transfer to the assay plates.
3; Incubation; 48 hours; 37C incubation.
4; Reagent; 3 uL; CellTiter Glo (Promega).
5; Incubation; 5 min, room temperature
6; Detection; Luminescence, Viewlux PerkinElmer.
NOTES (numbers refer to Sequence numbers above)
1. Briefly, 5 ul of cell reagent was dispensed using a Multidrop Combi Dispenser. The NOMO1 and SEM cells were plated at 500 cells/well and the P12-Ichikawa line at 1000 cells/well.
2. After seeding the cells, 23 nL of MIPE 4.1 library compounds (in DMSO) were added to each plate using a Kalypsys 1536 Pintool dispenser. Bortezomib at final concentration of […] and DMSO were added to each plate as positive and negative controls respectively. For each screen, MIPE 4.1 compounds were added over an eleven-point concentration range […] in 3-fold dilutions.
3. Each plate was covered with a stainless steel gasketed lid to prevent evaporation and incubated for 48 hour at 37C, 95% relative humidity, and 5% CO2.
4-5. Three microliter CellTilter-GloTM luminescent substrate mix (Promega) reagent was added to the assay plate and incubated at room temperature for 5 min.
6. The luminescence signal was measured using a ViewLux (PerkinElmer) multiplate reader with a 2 second exposure time per plate. Data for each compound were normalized as percent viability such that measurements for DMSO and the empty well controls in each plate were defined as 100% and 0%, respectively.
Potency is read from the fitted curve at half-maximal effect.

SMILES	Potency
C[C@]12CCC(=O)C(O)=C1CC[C@@H]1[C@H]3CCC(=O)[C@@]3(C)CC[C@@H]12	inactive
CC(C)N[C@@H]1CCn2c(=O)[nH]c3cccc(c32)[C@@H]1O	inactive
C#C[C@]1(O)C=C[C@@H]2[C@@H]3CCC4=CC(=O)CC[C@@H]4[C@H]3CC[C@@]21CC	inactive
Cc1nc(-c2ccc(-c3ccc(C(=O)N4CCc5cc6c(cc54)C4(CCN(C)CC4)CO6)cc3)c(C)c2)no1	inactive
c1ccc2c(CN3CCNCC3)cccc2c1	inactive
CC(=Cc1csc(C)n1)[C@@H]1C[C@H]2O[C@]2(C)CCC[C@H](C)[C@@H](O)[C@@H](C)C(=O)C(C)(C)[C@@H](O)CC(=O)O1	inactive
C[C@]12CC[C@H]3[C@@H](CCC4=CC(=O)CC[C@@]43C)[C@H]1CC[C@H]2OC(=O)CCC1CCCC1	inactive
C[C@@]12OC(=O)[C@]1([C@@H](O)[C@@H]1C=CCCC1)NC(=O)[C@H]2CCCl	52.6 nM (active)
CC(C)(O)C(=O)Nc1ccc([N+](=O)[O-])c(C(F)(F)F)c1	inactive
C[C@H]([C@H](O)CCC(C)(C)O)[C@H]1CC[C@@]2(O)C3=CC(=O)[C@@H]4C[C@@H](O)[C@@H](O)C[C@]4(C)[C@@H]3CC[C@]12C	inactive
COC[C@@H](NC(C)=O)C(=O)NCc1ccccc1	inactive
CC(C)(C)[C@]1(O)C[C@@H]2OC(=O)C[C@@]23C(=O)O[C@@H]2OC(=O)[C@H](O)C213 (stereo not given in full)	inactive
CC(=O)N(C)c1cccc(-c2ccnc3c(C(=O)c4cccs4)cnn23)c1	inactive
Cc1ncc(OC[C@@]2(c3cccc(F)c3)C[C@H]2C(=O)Nc2ccc(F)cn2)c(C)n1	inactive
O=P1(N(CCCl)CCCl)NCCCO1 (stereo not given)	8330 nM (active)
COc1cc2cc(c1Cl)N(C)C(=O)C[C@H](OC(=O)C(C)C)[C@]1(C)O[C@H]1[C@H](C)[C@@H]1C[C@@](O)(NC(=O)O1)[C@H](OC)C=CC=C(C)C2	inactive
O=c1[nH]c2ccc(Cl)cc2c(N[C@@H]2CN3CCC2CC3)c1-c1nc2ccccc2[nH]1	83.3 nM (active)
CCCC[N+]1(C)[C@H]2CC(OC(=O)[C@H](CO)c3ccccc3)C[C@H]1[C@H]1O[C@H]12 (stereo not given in full)	inactive
Cc1[nH]nc2ccc(-c3cncc(OC[C@@H](N)Cc4c[nH]c5ccccc45)c3)cc12	590 nM (active)
C[C@]12CC[C@H]3[C@@H](CCC4=CC(=O)CC[C@@]43C)[C@H]1CC[C@H]2O	inactive

SMILES	Potency
COC1=C[C@@H]2[C@@H]3Cc4ccc(OC)c(O)c4[C@]2(CCN3C)CC1=O	inactive
C[C@]12Cc3cn[nH]c3C[C@@H]1CC[C@@H]1[C@H]2CC[C@@]2(C)[C@H]1CC[C@]2(C)O	inactive
CC(=O)OCC1=C(C(=O)O)N2C(=O)[C@@H](N)[C@@H]2SC1	inactive
CCCC(C)(COC(N)=O)COC(=O)NC(C)C (stereo not given)	inactive
C[C@]12CC[C@@H]3[C@@H](CCC4=CC(=O)CC[C@@H]43)[C@@H]1CC[C@@H]2OC(=O)CCc1ccccc1	inactive
NC1=NC(=O)N2CC12 (stereo not given)	1870 nM (active)
CCNC(=O)C[C@@H]1N=C(c2ccc(Cl)cc2)c2cc(OC)ccc2-n2c(C)nnc21	1050 nM (active)
COc1ccc(C(=O)c2c(C)n(CCN3CCOCC3)c3ccccc23)cc1	inactive
CCOP(=O)(OCC)C(C)NC(=O)N(CCCl)N=O (stereo not given)	inactive
C[C@@H]1[C@@H](C(=O)C[C@H]2O[C@@H]3O[C@]4(C)CC[C@@H]5[C@H](C)CC[C@@H]([C@H]2C)[C@@]35OO4)O[C@@H]2O[C@]3(C)CC[C@H]4[C@H](C)CC[C@@H]1[C@@]24OO3	14800 nM (active)
O=C(NCC1CCOCC1)c1cnc(Nc2ccc(Cl)cc2Cl)nc1C(F)(F)F	inactive
COc1cc(OC)c(OC)cc1C=O	inactive
CCN(CC)C(=O)c1ccc(C2=CC3(CCNCC3)Oc3cccc(O)c32)cc1	inactive
COc1ccc2c(c1OC)CN1CCc3cc4c(cc3C1C2)OCO4 (stereo not given)	372 nM (active)
C=CCON=C(C[C@H]1O[C@@H]2O[C@]3(C)CC[C@@H]4[C@H](C)CC[C@@H]([C@H]1C)[C@@]24OO3)[C@H]1O[C@@H]2O[C@]3(C)CC[C@H]4[C@H](C)CC[C@@H]([C@@H]1C)[C@@]24OO3	1050 nM (active)
CC=C(C)C(=O)O[C@H]1C(C)=C2[C@@H]3OC(=O)[C@@](C)(O)[C@@]3(O)[C@@H](OC(=O)CCC)C[C@](C)(OC(C)=O)[C@@H]2[C@@H]1OC(=O)CCCCCCC	33.2 nM (active)
C=C(C)[C@H]1Cc2c(ccc3c2O[C@@H]2COc4cc(OC)c(OC)cc4[C@@H]2C3=O)O1	4180 nM (active)
COc1ccc(CC2NCCc3cc(OC)c(OC)cc32)cc1OC (stereo not given)	14800 nM (active)
O=C(Oc1ccc([N+](=O)[O-])cc1)N1CCN(Cc2cccc(Oc3ccccc3)c2)CC1	inactive
CC(C)(O)C=CC(=O)[C@](C)(O)[C@H]1[C@H](O)C[C@]2(C)[C@@H]3CC=C4[C@@H](C=C(O)C(=O)C4(C)C)[C@]3(C)C(=O)C[C@@]12C	46.9 nM (active)
